# This excerpt belongs to a sample that is enriched for hits.
# RmlC RmlD mix: RmlC and RmlD coupled enzyme inhibitors, primary screen, biochemical, 384-well, compound mixtures, retest. RmlC/RmlD coupled enzyme inhibition, 384-well mixture HTS. inhibition, % at 5.5 µM. actives 0.39% (n = 110,000). AID 1532, 2009; in the data active means inhibition above about 30%, passing the limit was not always enough; inconclusive means no clear call, values can overlap the other calls
# HIV RNase H inh-1: HIV-1 RT RNase H inhibitors, primary screen, biochemical, fluorescence. inhibition, % at 10 µM. Gag-Pol polyprotein (Human immunodeficiency virus type 1 group M subtype B (isolate …. RT-RNase H RNA/DNA duplex cleavage. actives 1.9% (n = 65,000); in the data active means inhibition above about 50%
# HIV RNase H inh-2: HIV-1 RT RNase H inhibitors, retest, confirmation, biochemical | inhibition, % at 10 µM | Recombinant RT RNase H, fluorescent RNA/DNA duplex cleavage | actives 39% (n = 1,000) | shares compounds with HIV RNase H inh-1; in the data active means inhibition above about 48%; inconclusive means no clear call, values can overlap the other calls
# * = called active by the depositor; ? = inconclusive; · = not tested or not shown.
SMILES,RmlC RmlD mix,HIV RNase H inh-1,HIV RNase H inh-2
Cc1ccc(S(=O)(=O)Nc2ccc3nc(-c4cccn4C)[nH]c3c2)cc1,8.5,8.1,·
Cc1sc2nc(SCC(=O)N3CCOCC3)[nH]c(=O)c2c1C,5.3,-4.0,·
CCC1(C)Cc2c(sc3c2c(=O)n(C)c2nnc(SCc4ccc5c(c4)OCO5)n32)CO1 (stereo not given),6.3,58.0*,75.2*
COc1ccc(C2=NO[C@@H]3C(=O)N(c4ccc(C)cc4C)C(=O)[C@H]23)cc1OC,-9.7,54.3*,-7.5
Cc1ccc2nc(NC(=O)CSc3nc4c(c(=O)n3C)SC(C)C4)sc2c1 (stereo not given),10.2,79.0*,42.3
CCOc1cc2[nH]c(=O)n(CC3CCC(C(=O)NCCC(C)C)CC3)c(=O)c2cc1OCC (stereo not given),·,68.3*,?
COc1ccc(Sc2cc(C(F)(F)F)nc(-c3ccccn3)n2)cc1,13.0,·,·
COc1ccc(S(=O)(=O)NNC(=O)c2csc(-n3nc(C)cc3C(F)(F)F)n2)cc1,-12.1,·,·
O=C(O)C1C2C=CC(O2)C1C(=O)Nc1ccc(S(=O)(=O)Nc2ccccc2)cc1 (stereo not given),·,58.0*,15.5
COc1ccc(C(=S)N(C)C)cc1OC,-4.7,87.4*,58.3*
Cc1cccc(-c2noc(CCCC(=O)N3CCOCC3)n2)c1,6.5,·,·
O=C(O)c1ccc(Cl)c2c1C1C=CCC1C(c1ccccn1)N2 (stereo not given),8.6,83.3*,-1.6
COc1cc(OC)c(C2CC(=O)N3CN(c4ccccc4)CSC3=C2C#N)cc1OC (stereo not given),-10.4,33.2,·
COc1ccccc1N1CSC2=C(C#N)C(c3ccc(SC)cc3)CC(=O)N2C1 (stereo not given),-1.9,81.2*,55.2*
CCn1c(=N)c(C(=O)NCc2cccnc2)cc2c(=O)n3cccc(C)c3nc21,·,-33.2,·
Cc1ccc(-c2nnn(CCC(=O)NC3CCCC3)n2)cc1,-2.7,2.5,·
COc1ccc([C@@]2(O)c3c(ccc(CC=C(C)C)c3O)NC(=O)[C@@H]2OC)cc1,4.9,·,·
Clc1ss/c(=N\c2ccccn2)c1Cl,-9.3,67.8*,41.1
Cc1ccc(-n2c(=O)[nH]c3c(C(N)=O)nc(CC(C)C)nc32)cc1,-9.0,1.4,·
C=C1CCN([C@@H](Cc2ccccc2)C(=O)NCc2ccc(Cl)cc2)S(=O)(=O)c2ccccc21,-9.6,·,·
Cn1c2c(c(=O)n(C)c1=O)C(c1cccc(Br)c1)C1C(=O)c3ccccc3C1=N2 (stereo not given),·,-1.5,·
O=C(CSc1nc2cc(S(=O)(=O)N3CCOCC3)ccc2o1)NC1CCCc2ccccc21 (stereo not given),0.5,85.5*,?
CCOCCn1c(SC)nc2c1c(=O)[nH]c(=O)n2C,9.1,59.5*,-4.5
Cn1c(-c2ccc3c(c2)OCO3)cnc1NC(=O)CCC(=O)NCCc1ccccc1,-6.4,84.2*,41.7
CCCCc1cc(=O)oc2c(CN3CCCC3)c(O)ccc12,?,2.9,·
SMILES,RmlC RmlD mix,HIV RNase H inh-1,HIV RNase H inh-2
CCOC(=O)c1ccccc1NC(=O)CSc1nnc(COc2ccccc2)n1CC,4.0,-0.9,·
COc1ccc(-c2nc(CS(=O)(=O)CC(=O)NCCc3cc(OC)ccc3OC)c(C)o2)cc1,2.8,-6.6,·
Cc1nc(-c2ccccc2)sc1C1(C)CC(c2c(Cl)cccc2Cl)=NO1 (stereo not given),-11.2,·,·
COc1cc(OC)c(C2CC(=O)N3CN(C)CSC3=C2C#N)cc1OC (stereo not given),-10.8,76.0*,56.7*
Cc1ccc(S(=O)(=O)N2CCN(CC(=O)NC3CCCc4ccccc43)CC2)cc1C (stereo not given),-7.5,·,·
COC(=O)c1ccccc1S(=O)(=O)N(Cc1cc2cc3c(cc2[nH]c1=O)OCO3)C1CCCCC1,·,53.1*,51.6*
Cc1c(C)n(C(=O)CSc2ncn[nH]2)c2ccccc12,139.6,0.5,·
COc1ccc(CCNC(=O)c2cc3c(=O)n4cccc(C)c4nc3n(Cc3ccncc3)c2=N)cc1,·,-1.8,·
COC(=O)c1nn(-c2ccc3c(c2)OCO3)cc1O,-1.5,·,·
CCCCN1CC[C@H]2C=CC[C@@H](C(=O)Nc3ccc(Cl)cc3Cl)[C@H]2C1=O,-14.0,·,·
CCN1C(=O)N[C@@H](c2ccco2)C(C(C)=O)=C1C,6.4,·,·
COc1ccc(C(=O)CSc2nn3c(=O)c(C(C)(C)C)nnc3s2)cc1,-6.3,-5.1,·
OCCN(CCO)c1ncnc2c1sc1nc(N3CCOCC3)c3c(c12)CCCC3,6.3,-44.0,·
COCCNC(=O)c1c(CSc2ccc(Cl)cc2)noc1C(=O)NCc1ccccc1,-5.4,·,·
O=S(=O)(/N=S1/CC=CCN1S(=O)(=O)c1ccccc1)c1ccccc1 (stereo not given),-6.0,78.9*,60.4*
CCN1CCN(c2nc(C)nc3c2sc(=S)n3C)CC1,1.5,90.2*,64.7*

# Compound activity deposited in PubChem BioAssay by several laboratories.
